The record followed here is PubChem BioAssay (NCATS).

The nature of assay [1]: AP1 Signaling Pathway (AID 357; active = well fitted curve in either direction with a large enough effect, not every such curve was filed as active;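 also: ME-180 reporter cells stimulated with EGF at its EC50 level; % is scaled to controls: 0 for no effect and ±100 for the full control effect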). The note with it: ME-180 AP-1-bla reporter, EGF-induced, beta-lactamase ratio, 5 h. In a few lines:
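Read-out was the 460nm/530nm emission ratio (excitation 405nm) after CCF4 loading for 2.5 hours at room temperature. Cells carried an AP-1-driven beta-lactamase reporter, were stimulated with EC50 EGF plus compound for 5 hours, and AC50 values came from titrations.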

A short description of assay [2]: NFAT Signaling Pathway (AID 444; active = well fitted curve in either direction with a large enough effect, not every such curve was filed as active;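 also: carbachol stimulus at about its EC50 of 1 µM final; % is scaled to controls: 0 for no effect and ±100 for the full control effect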). The following applies: Jurkat NFAT-bla M1, carbachol, beta-lactamase ratio, 5 h. In short, it runs like this: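 Jurkat cells with NFAT-driven β-lactamase reporter and co-expressed M1 receptor, stimulated with carbachol (final 1 uM, ~EC50), compound titration, 5 h at 37 °C. CCF4 loaded 1 h at RT; 460/530 nm ratio gave %activity and AC50.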

In assay [3] the target is Cytochrome P450 1A2 (Homo sapiens) (UniProt P05177). Briefly: p450-cyp1a2 (AID 410). Also: potency is read from the fitted curve at half-maximal effect.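 As to activity change, negative = inhibition: -100% = full effect of reference inhibitor.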 The following applies: recombinant CYP1A2, luciferin-ME demethylation, luminescence; series mostly up to 25.6 µM. In a few lines: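 O-Demethylation of luciferin 6' methyl ether by human CYP1A2 is monitored as luciferase luminescence. Substrate sits at Km (100uM); enzyme is 20nM. Values are scaled to 57 uM furafylline as maximal inhibition.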
Chain of Cytochrome P450 1A2 (Homo sapiens) (P05177 whole entry, looked up): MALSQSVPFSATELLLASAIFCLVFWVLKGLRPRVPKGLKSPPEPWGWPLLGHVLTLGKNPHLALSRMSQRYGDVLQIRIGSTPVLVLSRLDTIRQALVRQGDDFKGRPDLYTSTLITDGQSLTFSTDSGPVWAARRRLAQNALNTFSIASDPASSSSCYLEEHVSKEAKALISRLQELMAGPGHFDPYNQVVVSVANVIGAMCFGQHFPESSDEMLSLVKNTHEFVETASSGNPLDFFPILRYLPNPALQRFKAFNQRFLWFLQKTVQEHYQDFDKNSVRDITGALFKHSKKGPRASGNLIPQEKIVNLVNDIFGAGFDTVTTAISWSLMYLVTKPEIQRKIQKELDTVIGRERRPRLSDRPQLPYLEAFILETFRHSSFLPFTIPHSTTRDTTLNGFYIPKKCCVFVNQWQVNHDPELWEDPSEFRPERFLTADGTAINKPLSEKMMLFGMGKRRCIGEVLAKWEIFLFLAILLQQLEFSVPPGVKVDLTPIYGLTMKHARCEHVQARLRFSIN

Assay [4] addresses Mitogen-activated protein kinase 10 (Mus musculus) (UniProt Q61831). Briefly: JNK3 AlphaScreen Assay (AID 530; active = well fitted curve in either direction with a large enough effect, not every such curve was filed as active;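 also: kinase came from lysate of stimulated human HepG2 cells; signal reports phosphorylation of biotinylated GST-cJun 1-79 at Ser73 with 10 µM ATP; % is scaled to controls: 0 for no effect and ±100 for the full control effect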). The following applies: JNK3 lysate, c-Jun phosphorylation; series mostly up to 25.6 µM. In a few lines: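 Activity was read by AlphaScreen after JNK3-containing HepG2 lysate (cytokine pre-activated) phosphorylated biotinylated GST-cJun with 10 uM ATP at room temperature. Phospho-Ser73 cJun antibody with Protein-A acceptor beads provided detection.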

A short description of assay [5]: Cell Viability - BJ (AID 421).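 Also: potency is read from the fitted curve at half-maximal effect; cells exposed to compound for 40 hours at 37 °C before readout.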 The following applies: BJ fibroblast viability, qHTS. In short, it runs like this:
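Quantitative HTS: ATP depletion in BJ cells after 40 hr compound exposure in complete culture medium, detected with CellTiter-Glo; AC50 from standard Hill fits.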
For orientation: qHTS replaces the single test concentration by a dilution series.

Assay [6] is described as follows: Cell Viability - Jurkat (AID 426;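 active = dose-dependent loss of cell ATP signal giving a full or clear fitted curve, ranked by lower potency value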; also: potency is read from the fitted curve at half-maximal effect). The following applies: qHTS. In short, it runs like this: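 Cells of the human T-cell leukemia line Jurkat (E6-1) are seeded at 5000 per well, treated with compound across a concentration range for 40 hours at 37 °C, then lysed with CellTiter-Glo; luminescence reports ATP.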
Assay [7] can be described thus: Cell Viability - Hek293 (AID 427;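 active = compounds whose dose-response curve shows a full or clear partial loss of cell viability, called from curve shape rather than a numeric limit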;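 also: potency is read from the fitted curve at half-maximal effect; cells exposed to compound for 40 hours at 37 °C before reading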). The following applies: qHTS. In short, it runs like this:
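AC50 values derive from Hill-modelled concentration-response of ATP-based luminescence, normalized between DMSO-only and 100 uM tamoxifen controls. Cells were exposed in complete culture medium for 40 hr at 37 °C before detection.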

Assay [8] in a line: Cell Viability - HepG2 (AID 433).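 Also: potency is read from the fitted curve at half-maximal effect; potency for ATP loss meaning cytotoxicity.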 The note with it: qHTS. In short, it runs like this:
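In this qHTS format, a 40 h, 37 °C compound incubation of HepG2 cells in complete medium precedes a 20 min CellTiter-Glo step at room temperature. Tamoxifen and doxorubicin serve as positive controls; Hill-equation fits yield AC50.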

Assay [9] can be described thus: Cell Viability - SK-N-SH (AID 435).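 Also: potency is read from the fitted curve at half-maximal effect; compound exposure lasted 40 h at 37 °C.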 The following applies: SK-N-SH neuroblastoma cell viability qHTS. In short, it runs like this: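 Human neuroblastoma line, 40 h exposure at 37 °C, ATP quantified via luciferase luminescence; DMSO and 100 uM tamoxifen define 0 and 100% inhibition for AC50 fitting.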
For assay [10], the target named is Glucocorticoid receptor (Homo sapiens) (UniProt P04150). Briefly: GR-GFP Redistribution (AID 450;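 active = compounds whose dose series gives a full or clear partial fitted curve of increased nuclear translocation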; also: potency is read from the fitted curve at half-maximal effect). The following applies: U2OS GR-GFP nuclear translocation, laser cytometry, 2 h.
Chain of Glucocorticoid receptor (Homo sapiens) (P04150 whole entry, looked up, the tested form may be a part): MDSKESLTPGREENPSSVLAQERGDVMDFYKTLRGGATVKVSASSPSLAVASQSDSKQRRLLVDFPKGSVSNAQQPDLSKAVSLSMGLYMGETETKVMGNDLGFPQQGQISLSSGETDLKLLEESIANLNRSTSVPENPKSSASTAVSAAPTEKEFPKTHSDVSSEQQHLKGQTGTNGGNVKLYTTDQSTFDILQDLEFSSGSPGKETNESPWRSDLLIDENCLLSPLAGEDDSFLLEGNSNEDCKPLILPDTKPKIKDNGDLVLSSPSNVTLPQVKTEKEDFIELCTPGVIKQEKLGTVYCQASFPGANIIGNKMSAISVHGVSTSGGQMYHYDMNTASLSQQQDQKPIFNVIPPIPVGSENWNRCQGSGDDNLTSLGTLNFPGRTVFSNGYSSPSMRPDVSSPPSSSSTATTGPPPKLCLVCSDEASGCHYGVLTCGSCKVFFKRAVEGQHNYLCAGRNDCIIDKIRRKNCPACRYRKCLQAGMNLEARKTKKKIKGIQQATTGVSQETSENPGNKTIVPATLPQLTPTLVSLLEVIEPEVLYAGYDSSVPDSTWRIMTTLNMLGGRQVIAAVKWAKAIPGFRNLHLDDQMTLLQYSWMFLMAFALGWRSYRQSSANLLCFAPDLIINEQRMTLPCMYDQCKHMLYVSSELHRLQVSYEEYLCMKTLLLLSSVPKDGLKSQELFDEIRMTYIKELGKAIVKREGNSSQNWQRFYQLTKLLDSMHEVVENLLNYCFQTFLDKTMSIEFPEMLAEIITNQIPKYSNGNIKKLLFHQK
Assay [11] can be described thus: Cell Viability - N2a (AID 540; active = well fitted curve in the direction sought with a large enough effect; an effect the other way counts as inactive or inconclusive; also: nearly all actives have a fitted effect of over 45% in size; also: potency is read from the fitted curve at half-maximal effect;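 as to activity change, negative = cytotoxicity: plate controls were DMSO alone for no effect and tamoxifen control for full effect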). The note with it: N2a mouse neuroblastoma cell viability; activity change, negative = cytotoxicity: at 92.2 µM (top of the series). In short, it runs like this: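 Cytotoxicity was scored as loss of cellular ATP in N2a cells, a mouse neuroblastoma line. Compounds are applied in a qHTS concentration series for 40 hr at 37 °C.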
The nature of assay [12]: Cell Viability - NIH 3T3 (AID 541; active = well fitted curve in the direction sought with a large enough effect; an effect the other way counts as inactive or inconclusive; also: nearly all actives have a fitted effect of over 25% in size; also: potency is read from the fitted curve at half-maximal effect;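 as to activity change, negative = cytotoxicity: plate controls were DMSO alone for no effect and tamoxifen positive control for full effect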). The following applies: NIH 3T3 cell viability, qHTS; activity change, negative = cytotoxicity: at 92.2 µM (top of the series). In a few lines: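 Cells seeded at 1000/well, rested 5 hr at 37 °C, then dosed and incubated 40 hr at 37 °C. CellTiter-Glo added, 20 min room temperature, luminescence read. AC50 by Hill fit.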
A short description of assay [13]: Cell Viability - H-4-II-E (AID 543; active = well fitted curve in the direction sought with a large enough effect; an effect the other way counts as inactive or inconclusive; also: nearly all actives have a fitted effect of over 35% in size; also: potency is read from the fitted curve at half-maximal effect). The note with it: H-4-II-E rat hepatoma viability; series mostly up to 92.2 µM. In short, it runs like this: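 Cells seeded at 1500 per well and rested 5 hr; compounds added; 40 hr incubation at 37 °C; CellTiter-Glo added, 20 min at room temperature; luminescence read. Hill-equation fits gave AC50.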
Assay [14] can be described thus: Cell Viability - SH-SY5Y (AID 544; active = well fitted curve in the direction sought with a large enough effect; an effect the other way counts as inactive or inconclusive; also: nearly all actives have a fitted effect of over 55% in size; also: potency is read from the fitted curve at half-maximal effect;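 as to viability change, negative = cytotoxic: 0% = DMSO alone and -100% = 100 µM tamoxifen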). The following applies: SH-SY5Y neuroblastoma cell viability; viability change, negative = cytotoxic: at 92.2 µM (top of the series). In short, it runs like this:
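Cells were plated at 1500 per well and allowed 5 hr at 37 °C. Compounds were added across a concentration range and incubated 40 hr at 37 °C. CellTiter-Glo was added for 20 min at room temperature before luminescence reading.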

Assay [15] can be described thus: Cell Viability - Renal Proximal Tubule (AID 545; active = well fitted curve in the direction sought with a large enough effect; an effect the other way counts as inactive or inconclusive; also: nearly all actives have a fitted effect of over 40% in size; also: potency is read from the fitted curve at half-maximal effect;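 as to activity change, negative = cytotoxicity: 0% = DMSO only and -100% = 100 µM tamoxifen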). The note with it: renal proximal tubule cells viability, primary cells of rat origin; activity change, negative = cytotoxicity: at 91.7 µM (top of the series). In short, it runs like this:
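In this qHTS format, normal rat kidney-derived proximal tubule cells in complete culture medium receive compound titrations, then sit 40 hours at 37 °C before luciferase-based ATP quantitation; potency is reported as AC50 from concentration-response curves.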

Assay [16] can be described thus: Stat Signaling Pathway (AID 446; active = well fitted curve in either direction with a large enough effect, not every such curve was filed as active;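 also: ME-180 cervical cancer cells given 40 pM IL-6 alongside compound; SIE-controlled beta-lactamase reporter measured as 460/530 nm FRET emission ratio; % is scaled to controls: 0 for no effect and ±100 for the full control effect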). The note with it: ME-180 (cervical carcinoma) SIE beta-lactamase reporter, IL-6 stimulated, 5 h; at 17.2 µM (top of the series). In short, it runs like this: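 Overnight-plated ME-180 cells bearing a STAT Inducible Element beta-lactamase reporter; 5 h co-exposure to compound and 40 pM IL-6; values normalized to 300 pM IL-6 and 125 nM JAK inhibitor controls.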

The nature of assay [17]: Cell Viability - MRC5 (AID 434).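 Also: potency is read from the fitted curve at half-maximal effect; potency reflects cytotoxicity seen as loss of intracellular ATP.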 The following applies: MRC5 lung fibroblast viability, qHTS. In short, it runs like this:
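ATP luminescence read-out (CellTiter-Glo, 20 min RT) after 40 hr, 37 °C compound exposure of 1500 MRC5 cells/well. Data normalized to DMSO (basal) and 100 uM tamoxifen (100% inhibition); AC50 from standard Hill equation.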

The nature of assay [18]: Cell Viability - HUV-EC-C (AID 542; active = well fitted curve in the direction sought with a large enough effect; an effect the other way counts as inactive or inconclusive; also: % is scaled to controls: 0 for no effect and ±100 for the full control effect; nearly all actives have a fitted effect of over 35% in size). The note with it: HUV-EC-C endothelial cell viability, qHTS; series mostly up to 92.2 µM. In a few lines: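 Cells were seeded at 1000 per well and incubated 5 hr at 37 °C before compound addition. After 40 hr at 37 °C, CellTiter-Glo reagent was added for 20 min and luminescence read. AC50 values came from Hill-equation modelling.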
Assay [19] deals with Glucocorticoid receptor (Homo sapiens) (UniProt P04150). Briefly: GR-EFC Redistribution (AID 451). Also: potency is read from the fitted curve at half-maximal effect. The following applies: CHO-K1 GR-EFC translocation, beta-gal luminescence, 2 h. In a few lines: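 CHO-K1 cells expressing nuclear EA and GR-ED fragments of b-gal; compounds titrated up to 46 uM final, 2 h at 37 C. GR nuclear translocation read as complemented b-gal luminescence after 1 h RT detection.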

SMILES strings stand for the structures. A number with no mark means an inactive call. Records with an inconclusive call do not appear. Activity calls are given as the source filed them. Unless noted, calls follow the shape of the full dose curve. Numbered stars: 1 amine (or outer) side, 2 acyl side, 3 side chain; on linkers, the order of the positions; unused ones are H or OH. Bridge positions count the residues as written; N and C are the ends. Square brackets hold non-standard residues; d marks the D form. Peptide text beside a SMILES is read from it. I, II: the chains in the order shown. Actinocin(9to1) = Cc1c2oc3c(C)ccc(C(=O)[*:1])c3nc-2c(C(=O)[*:2])c(N)c1=O; NMeV = CN[C@H](C(=O)O)C(C)C; Sar = CNCC(=O)O

With `CN1CCC[C@@H]1c1cccnc1`, the activity change, negative = inhibition was 12.2% in assay [1] (at 38 µM (top of the series)) and -1.61% in assay [2] (at 38 µM (top of the series)).

Turning to `Cc1cc(=O)n(-c2ccccc2)n1C`, the activity change, negative = inhibition in assay [1] (at 17.2 µM (top of the series)) was 3.67%; in assay [2] (at 17.2 µM (top of the series)), -2.45%. Besides, in assay [3], the Potency result is “inactive”. Also, the outcome in [4] was inactive.

As to `COc1cccc2c1C(=O)c1c(O)c3c(c(O)c1C2=O)C[C@@](O)(C(=O)CO)C[C@@H]3O[C@H]1C[C@H](N)[C@H](O)[C@H](C)O1`, the Potency is 0.177 µM (active) in assay [5]; 0.0218 µM (active) in assay [6]; 0.0255 µM (active) in [7]; greater than 92 µM in assay [8]; 0.0168 µM (active) in assay [9]; greater than 20.6 µM in [10]. The Potency in [11] is 0.398 µM (active); in assay [12], 0.0794 µM (active); in assay [13], 25.1 µM (active); in assay [14], 0.0126 µM (active); in assay [15] it was 15.8 µM (active). In addition, the result in assay [4] was inactive.

For `C/C=C(/C(=C/C)c1ccc(O)cc1)c1ccc(O)cc1`, in [16], the activity, negative = inhibition is -10.4%. Also, the Potency in assay [10] is greater than 20.6 µM.

As to `CC(O)C(=O)O` (centres undefined), the Potency in assay [5], in [6], in assay [7], in [8], in assay [17] and in assay [9] was greater than 92 µM throughout. The molecule was classed as inactive in assay [4]. Further, the Potency result in assay [11], in assay [12], in [18], in [13] and in [14] was “inactive” throughout. For the same molecule, the activity change, negative = cytotoxicity in assay [15] is -2.48%.

Regarding `CNCC[C@@H](Oc1ccccc1C)c1ccccc1`, the Potency in assay [3] was 15.8 µM (active); in assay [19], greater than 46 µM. In addition, in assay [4], the outcome was inactive.

`O=C(OCCOCCO)c1ccccc1Nc1cccc(C(F)(F)F)c1`: the results for the activity change, negative = inhibition in assay [1] (at 17.2 µM (top of the series)) and in [2] (at 17.2 µM (top of the series)) were -27.7% and -18%, respectively. The Potency in assay [10] and in assay [19] was greater than 20.6 µM each time. Further, the outcome in [4] was inactive.

With `Cc1c2oc3c(C)ccc(C(=O)N[C@@H]4C(=O)N[C@H](C(C)C)C(=O)N5CCC[C@H]5C(=O)N(C)CC(=O)N(C)[C@@H](C(C)C)C(=O)O[C@@H]4C)c3nc-2c(C(=O)N[C@@H]2C(=O)N[C@H](C(C)C)C(=O)N3CCC[C@H]3C(=O)N(C)CC(=O)N(C)[C@@H](C(C)C)C(=O)O[C@@H]2C)c(N)c1=O` (I: T[dV]P[Sar][NMeV] / II: T[dV]P[Sar][NMeV]; ester I:1-I:C, II:1-II:C; linker I:N-II:N via Actinocin(9to1)), the Potency in assay [5] was 0.00132 µM (active); in [6], 0.0015 µM (active); in assay [7], 0.00102 µM (active); in assay [8], greater than 92 µM; in assay [17] it was greater than 92 µM; in assay [9], greater than 92 µM. Besides, the Potency in assay [13] is 0.00398 µM (active); in assay [15] it was 0.001 µM (active). In [4], the result was inactive. For the same molecule, the Potency entry in assay [18] is “inactive”.

For the molecule `C[C@@H]1CN(CCCn2c3ccccc3c3ccccc32)C[C@H](C)N1`, the Potency in assay [3] was 0.794 µM (active). Besides, the outcome in assay [4] was inactive.

For the molecule `CN1CCC(=C2c3ccccc3Sc3ccccc32)CC1`, the Potency entry in [3] was “inactive”. In assay [2] (at 17.2 µM (top of the series)), the activity change, negative = inhibition is -31.6% (active). Besides, the activity, negative = inhibition in assay [16] is -4.56%. In addition, the Potency in [10] and in assay [19] was greater than 20.6 µM in each case. The result in assay [4] was inactive.
